From PubChem BioAssay come the findings set out here.

For part of these data: Potency and affinity values are given separately. Activity calls are given as the source filed them.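 How the source made its calls, unless noted: active means primary screen inhibitor hit that blocks the TRPC4 channel at some tested dose, yielding a dose curve; inactive means the rest.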

For assay [1], the system named is TRPC4 beta (transient receptor potential cation channel C4), mouse. In words: activators of mouse TRPC4 channel, confirmation, cell-based, Fluo4 calcium, HEK293 TRPC4beta/mu-opioid, duplicates, 10 µM (AID 2426;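 active means fluorescence ratio normalized to control raised more than 50% in primary screen plus both repeat runs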;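 on activation: percent rise of integrated ratio over buffer wells lacking compound which define 0%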). As to conditions: Fluo4 calcium fluorescence, at 10 µM; hits give high values.
Assay [2] concerns transient receptor potential cation channel C4 beta (TRPC4), mouse. In words: activators of mouse TRPC4 channel, confirmation, cell-based, second round, Fluo4, HEK293 TRPC4beta/mu-opioid, 1 µM (AID 2461;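 active means primary screen active and over 50% activation in each of two duplicate runs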;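 on activation: 0% = wells without test compound as baseline of integrated fluorescence ratio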). The note with it: Fluo4 calcium fluorescence, at 1 µM; hits give high values.
For assay [3], the system named is TRPC4 (transient receptor potential cation channel C4 beta), mouse. In words: positive allosteric modulators of mouse TRPC4, confirmation, cell-based, second round, Fluo-4, HEK293 TRPC4beta/mu-opioid, 1 µM (AID 2554;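 active means primary screen hit whose fluorescence ratio, in both repeats, exceeds the weak agonist control mean by 3 SD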). As to conditions: DAMGO EC20, Fluo-4 calcium flux, at 1 µM; hits give high values.
The subject of assay [4] is TRPC4 beta (transient receptor potential cation channel C4), mouse. In words: positive allosteric modulators of mouse TRPC4, confirmation, cell-based, Fluo-4, HEK293 TRPC4beta/mu-opioid (AID 2555;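 active means primary screen hit whose calcium fluorescence ratio, in both repeats, exceeds the weak agonist control mean by 3 SD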). As to conditions: DAMGO EC20, Fluo-4 calcium flux, at 10 µM; hits give high values. A general note: Calcium flux is commonly read through the fluorescence of an indicator in the cells.

For assay [5], the target named is Short transient receptor potential channel 4 (Mus musculus) (UniProt Q9QUQ5). In words: inhibitors of mouse TRPC4 channel, confirmation, cell-based, Fluo4, HEK293 TRPC4beta/mu-opioid (AID 2636;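 active means calcium signal cut by more than 3 SD below the full-agonist control yet still positive, in both repeats and the earlier primary screen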). As to conditions: DAMGO, Fluo4 calcium flux, at 10 µM; hits give high values.
Chain of Short transient receptor potential channel 4 (Mus musculus) (Q9QUQ5 whole entry, looked up): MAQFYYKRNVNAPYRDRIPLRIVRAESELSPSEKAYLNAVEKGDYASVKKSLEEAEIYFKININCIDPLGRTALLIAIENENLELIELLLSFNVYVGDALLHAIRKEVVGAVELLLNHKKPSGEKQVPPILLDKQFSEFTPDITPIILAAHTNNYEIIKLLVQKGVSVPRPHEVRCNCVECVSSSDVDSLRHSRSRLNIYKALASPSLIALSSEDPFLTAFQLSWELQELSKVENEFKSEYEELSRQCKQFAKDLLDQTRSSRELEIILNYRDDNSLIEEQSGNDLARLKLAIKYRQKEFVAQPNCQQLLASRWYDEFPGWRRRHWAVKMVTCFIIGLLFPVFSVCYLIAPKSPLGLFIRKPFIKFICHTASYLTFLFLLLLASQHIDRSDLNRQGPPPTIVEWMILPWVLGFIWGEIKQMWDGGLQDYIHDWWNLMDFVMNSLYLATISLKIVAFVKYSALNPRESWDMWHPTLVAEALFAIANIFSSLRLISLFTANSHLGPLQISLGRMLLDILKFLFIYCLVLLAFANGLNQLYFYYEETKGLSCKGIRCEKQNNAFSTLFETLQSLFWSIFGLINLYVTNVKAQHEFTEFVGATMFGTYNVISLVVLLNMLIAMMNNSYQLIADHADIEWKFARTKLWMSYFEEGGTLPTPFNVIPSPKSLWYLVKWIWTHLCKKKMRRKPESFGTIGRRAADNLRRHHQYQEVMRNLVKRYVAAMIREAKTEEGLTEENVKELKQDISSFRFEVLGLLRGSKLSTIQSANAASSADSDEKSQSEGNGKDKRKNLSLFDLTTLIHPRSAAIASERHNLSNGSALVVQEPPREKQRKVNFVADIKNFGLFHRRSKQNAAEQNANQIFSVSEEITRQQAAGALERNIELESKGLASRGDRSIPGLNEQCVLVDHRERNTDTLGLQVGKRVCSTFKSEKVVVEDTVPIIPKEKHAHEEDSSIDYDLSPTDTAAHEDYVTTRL
The target is the same in assay [6]. In words: inhibitors of mouse TRPC4 channel, confirmation, cell-based, second round, Fluo4, HEK293 TRPC4beta/mu-opioid, 1 µM (AID 2637;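 active means calcium signal ratio cut to more than 3 SD under the fully stimulated control mean yet still positive, in both repeats and the primary screen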). As to conditions: Fluo4 calcium flux, DAMGO, at 1 µM; hits give high values.
For assay [7] the target is unchanged. Briefly: TRPC4 positive allosteric modulators, dose response, cell-based, HEK293 TRPC4/mu-opioid, Fluo-4 calcium, EC20 DAMGO (AID 434941;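 active means earlier screen potentiator hit that boosts the TRPC4 ion channel at some dose, with a dose response; inactive means no potentiation, no dose response, or not a prior hit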;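 further: calcium entry triggered by an EC20 dose of DAMGO at the co-expressed mu-opioid receptor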). The note with it: HEK293 TRPC4/mu-opioid cells, Fluo-4 calcium fluorescence; series mostly up to 20 µM.
Assay [8] has the same target. Briefly: mouse TRPC4 channel inhibitors, dose response, cell-based, HEK293 TRPC4/mu-opioid, Fluo-4 calcium (AID 434942). As to conditions: HEK293 TRPC4/mu-opioid cells, DAMGO-evoked Fluo-4 calcium ratio; series mostly up to 20 µM.
The target of assay [9] is Short transient receptor potential channel 6 (Mus musculus) (UniProt Q61143). Briefly: inhibition of mouse TRPC6 channel, confirmation, selectivity assay for TRPC4 inhibitor project, cell-based, HEK293, membrane potential dye, duplicate (AID 434948;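 active means active in primary screen and both duplicates, each dropping signal beyond three positive-control SD with fluorescence still positive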). The note with it: HEK293 TRPC6, membrane potential dye fluorescence, at 10 µM, stimulated with maximal-effect acetylcholine; hits give high values.
Chain of Short transient receptor potential channel 6 (Mus musculus) (Q61143 whole entry, looked up): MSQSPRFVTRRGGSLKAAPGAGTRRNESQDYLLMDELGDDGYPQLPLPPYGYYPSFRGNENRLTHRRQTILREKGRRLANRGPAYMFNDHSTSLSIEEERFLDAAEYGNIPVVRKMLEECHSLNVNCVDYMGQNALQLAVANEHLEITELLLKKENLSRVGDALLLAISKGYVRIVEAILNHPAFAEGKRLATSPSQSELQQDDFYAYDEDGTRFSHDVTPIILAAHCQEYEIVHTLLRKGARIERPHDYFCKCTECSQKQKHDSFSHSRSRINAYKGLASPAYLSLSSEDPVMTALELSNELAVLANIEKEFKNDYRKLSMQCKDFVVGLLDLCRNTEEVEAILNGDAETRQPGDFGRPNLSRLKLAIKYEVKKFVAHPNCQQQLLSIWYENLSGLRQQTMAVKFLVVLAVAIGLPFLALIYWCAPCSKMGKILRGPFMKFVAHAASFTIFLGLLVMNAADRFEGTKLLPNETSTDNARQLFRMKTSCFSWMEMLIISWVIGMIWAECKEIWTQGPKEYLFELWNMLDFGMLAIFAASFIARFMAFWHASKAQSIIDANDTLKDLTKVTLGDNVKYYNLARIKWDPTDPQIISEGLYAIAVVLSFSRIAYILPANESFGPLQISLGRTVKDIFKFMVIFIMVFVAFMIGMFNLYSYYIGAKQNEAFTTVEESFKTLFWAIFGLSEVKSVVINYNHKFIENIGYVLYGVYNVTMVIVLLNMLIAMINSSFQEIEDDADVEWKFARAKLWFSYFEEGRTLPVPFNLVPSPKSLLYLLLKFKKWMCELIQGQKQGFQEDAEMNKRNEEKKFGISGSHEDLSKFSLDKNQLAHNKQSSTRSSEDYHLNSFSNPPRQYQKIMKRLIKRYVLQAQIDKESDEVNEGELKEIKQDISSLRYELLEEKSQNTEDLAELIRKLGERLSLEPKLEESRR

Assay [10] shares this target. Briefly: activation of mouse TRPC6 channel, confirmation, selectivity assay for TRPC4 activator project, cell-based, HEK293, membrane potential dye, duplicate (AID 434950;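 active means membrane potential signal rise above negative control mean plus 3 SD in both duplicates, also active in the earlier TRPC4 screen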;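 on activation: 0% = buffer only wells and 100% = acetylcholine maximal-effect wells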). As to conditions: HEK293 TRPC6, membrane potential fluorescence, at 10 µM; hits give high values.
For assay [11] the target is unchanged. Briefly: TRPC6 potentiation by TRPC4 potentiator hits, confirmation, selectivity assay for TRPC4 potentiator project, HEK293 cells, membrane potential dye, duplicate (AID 434952;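 active means compound raising the membrane signal above positive-control mean plus 3 SD in both repeats, and a primary screen hit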). As to conditions: HEK293 TRPC6, membrane potential dye fluorescence, at 10 µM, maximal acetylcholine added after compound; hits give high values.
Assay [12] concerns the target Short transient receptor potential channel 4 (Mus musculus) (UniProt Q9QUQ5). In words: calcium flux activators in TRPC4/5HT1a cells, counter-screen for TRPC4 activator project, cell-based, second counter screen, HEK293 TRPC4/5HT1a, Fluo-4 (AID 434977;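 active means calcium signal rise above buffer-control mean plus 5 SD in both duplicates, and also a hit in the primary screen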;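 on activation: plate controls were assay buffer for no effect and maximal serotonin response for full effect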). The note with it: Fluo-4 calcium flux, at 10 µM; hits give high values.
Assay [13] is described as follows: calcium flux inhibitors in TRPC4/5HT1a cells, confirmation, counter-screen for TRPC4 inhibitor project, cell-based, second counter screen, HEK293 TRPC4/5HT1a, Fluo-4 (AID 434978;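 active means primary screen active whose calcium signal fell more than 3 SD beyond the full-serotonin control mean in both duplicate plates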;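 further: serotonin given first at submaximal then at maximal dose after compound preincubation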). The note with it: Fluo-4 calcium flux, at 10 µM, serotonin added to trigger calcium flux; hits give high values.
In assay [14] the test system is TRPC4 (mouse), co-expressed with 5HT1a in HEK293. Briefly: calcium flux potentiators in TRPC4/5HT1a cells, confirmation, counter-screen for TRPC4 potentiator project, cell-based, second counter screen, HEK293 TRPC4/5HT1a, Fluo-4 (AID 434979;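 active means signal rise over 3 SD above mean of control wells given weak agonist, in both repeats and first screen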). The note with it: Fluo-4 calcium flux, at 10 µM, serotonin added at its EC20 dose; hits give high values.
Assay [15] is described as follows: calcium flux activation in mu-opioid HEK293 cells, confirmation, counter-screen for TRPC4 activator project, cell-based, HEK293 mu-opioid receptor line (AID 449723;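 active means hit in primary screen, with calcium signal over 5 SD above buffer well mean in both duplicates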;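 further: counter screen cells carry the mu-opioid receptor alone and lack TRPC4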). As to conditions: Fluo-4 calcium fluorescence, at 10 µM; hits give high values.
The nature of assay [16]: calcium flux enhancement in mu-opioid HEK293 cells, confirmation, counter-screen for TRPC4 allosteric potentiator project, cell-based, HEK293 mu-opioid receptor line (AID 449724;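 active means calcium signal rise more than 3 SD above the low-dose agonist control mean, in both duplicate plates and the primary screen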;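 further: HEK293 cells carrying mu-opioid receptor only with no TRPC4 channel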). As to conditions: Fluo-4 calcium flux, at 10 µM, compound added before EC20 DAMGO stimulus; hits give high values.

As to `Cc1cc(C)c(C)c(OCCCN(C)C)c1`, the activation in [1] was 152% (active); in assay [2] it was 95% (active); in assay [10], 67.5% (active); in [12], 47.6% (active). For the same compound, the result in assay [3], in [4], in assay [5], in assay [6], in [7] and in [8] was inactive. The compound was classed as inactive in [9], in assay [11], in assay [13], in [15] and in assay [16]. Moreover, the potentiation in [14] was 15.7% (active).
In the case of `COc1ccc(CCN(C)CCC(=O)Nc2c(C)cc(C)cc2C)cc1OC`, the result in assay [1], in assay [2], in [3], in assay [4], in assay [5] and in assay [6] was inactive. Further, the result in [7], in [8], in assay [9], in [11], in assay [13] and in assay [14] was inactive. Moreover, the outcome in [15] and in assay [16] was inactive. Besides, the activation in [10] was 48.5% (active); in assay [12] it was 58.1% (active).
For the compound `CC1(c2ccc(Cl)cc2Cl)OCC(Cn2ccnc2)O1` (stereo not given), the activation is 89% (active) in assay [1], 48.5% (active) in [10] and 19.9% (active) in assay [12]. The result in [2], in [3], in [4], in assay [5], in assay [6] and in [7] was inactive. Further, the outcome in assay [8], in assay [9], in assay [11], in assay [13], in assay [14] and in assay [15] was inactive. In [16], the outcome was inactive.
Turning to `c1ccc(Nc2nc(Nc3ccccc3)nc(N3CCNCC3)n2)cc1`, the activation in assay [1] was 159% (active); in assay [10], 35.5% (active); in [12] it was 56.1% (active). The outcome in assay [2], in [3], in [4], in assay [5], in assay [6] and in assay [7] was inactive. Besides, the result in assay [8], in assay [9], in [11], in assay [13], in assay [14] and in assay [15] was inactive. Moreover, in [16], the outcome was inactive.
On to `Cc1cc(Br)ccc1OCCn1ccnc1`, for which the outcome in [1], in assay [2], in assay [3], in [4], in [5] and in [6] was inactive. The outcome in assay [7], in assay [8], in assay [9], in assay [11], in assay [13] and in assay [14] was inactive. The outcome in [15] and in assay [16] was inactive. For the same compound, the activation in [10] is 37.5% (active); in assay [12], 11.7% (active).
Regarding `CN(C)C(CNC(=S)Nc1cccc(Cl)c1)c1ccccc1` (stereo not given), the activation in [1] was 255% (active); in assay [2], 127% (active). The result in assay [3], in assay [4], in [5], in assay [6], in [7] and in assay [8] was inactive. For the same compound, the call in assay [9], in assay [10], in assay [11], in assay [12], in [13] and in assay [14] was inactive. Moreover, the result in [15] and in assay [16] was inactive.
Turning to `Fc1ccc(C(c2nnnn2Cc2cccs2)N2CCN(C3CCCCC3)CC2)cc1` (stereo not given), the activation in assay [1] is 251% (active); in [2], 67% (active); in assay [10], 60.5% (active); in [12], 22.7% (active). Moreover, the result in assay [3], in assay [4], in assay [5], in assay [6], in assay [7] and in assay [8] was inactive. Moreover, the result in assay [9], in assay [11], in assay [13], in assay [14], in assay [15] and in [16] was inactive.
`COc1ccc(-c2cc(C#N)nc(N3CCNCC3)n2)cc1`: the activation in [1] was 176% (active). In addition, the result in assay [2], in assay [3], in assay [4], in assay [5], in [6] and in assay [7] was inactive. The result in assay [8], in assay [9], in assay [10], in assay [11], in [12] and in [13] was inactive. Further, the result in assay [14], in [15] and in assay [16] was inactive.
Take `C=CCn1c(CCNC(=O)C(C)(C)C)nc2ccccc21`: the values for the activation in assay [1], in assay [10] and in assay [12] were 151% (active), 37% (active) and 30.7% (active), respectively. The result in [2], in assay [3], in assay [4], in assay [5], in assay [6] and in assay [7] was inactive. Moreover, the outcome in assay [8], in assay [9], in assay [11], in assay [13], in assay [14] and in assay [15] was inactive. Moreover, the outcome in [16] was inactive.
On to `Cc1ccccc1N(CC(=O)N/N=C/c1ccc(F)cc1)C(=O)c1ccccc1`, for which the outcome in [1], in assay [2], in [3], in assay [4], in assay [5] and in assay [6] was inactive. Also, the outcome in assay [7], in assay [8], in assay [9], in assay [10], in assay [11] and in assay [12] was inactive. Besides, the result in assay [13], in [14], in assay [15] and in assay [16] was inactive.
On to `CN(C)C(CNC(=O)c1ccc2ccccc2n1)c1ccccc1` (stereo not given), for which the activation in assay [1] is 61% (active); in assay [10], 54% (active). Besides, the result in [2], in assay [3], in [4], in [5], in [6] and in assay [7] was inactive. For the same compound, the result in [8], in [9], in assay [11], in assay [12], in assay [13] and in assay [14] was inactive. The result in [15] and in [16] was inactive.
Take `COc1ccccc1CCC(=O)Nc1cc(S(=O)(=O)N2CCCCC2)ccc1N1CCN(C)CC1`: the values for the activation in assay [1], in assay [2] and in assay [12] were 153% (active), 67% (active) and 32.8% (active), respectively. Also, the outcome in assay [3], in assay [4], in assay [5], in [6], in assay [7] and in [8] was inactive. Also, the call in assay [9], in [10], in [11], in assay [13], in assay [14] and in assay [15] was inactive. In addition, the result in assay [16] was inactive.
In the case of `CCN1CCN(c2c(Cl)cccc2NC(=O)c2ccc3nsnc3c2)CC1`, the activation in [1] is 57% (active). Besides, the result in assay [2], in assay [5], in assay [6], in assay [7], in [8] and in assay [9] was inactive. Moreover, the result in assay [10], in assay [11], in assay [12], in [13], in assay [14] and in [15] was inactive. Besides, the outcome in assay [16] was inactive. In addition, the potentiation was 22% (active) in assay [3] and 14% (active) in assay [4].
`COc1ccc(C(CNC(=O)c2ccc(S(=O)(=O)N(C)C)cc2)N(C)C)cc1` (stereo not given): the figures for the activation in assay [1], in [2] and in [10] were 296% (active), 179% (active) and 29% (active), respectively. The result in assay [3], in assay [4], in assay [5], in assay [6], in assay [7] and in assay [8] was inactive. Further, the compound was classed as inactive in assay [9], in assay [11], in [12], in assay [13], in [14] and in assay [15]. Moreover, the result in [16] was inactive.
For the compound `O=C(C1CCCN(Cc2ccncc2)C1)N1CCc2ccccc2C1` (stereo not given), the activation in [1] is 204% (active); in [2] it was 149% (active); in assay [10] it was 27.5% (active); in [12], 84.2% (active). Also, the result in [3], in [4], in assay [5], in [6], in assay [7] and in [8] was inactive. For the same compound, the compound was called inactive in assay [9], in assay [11], in assay [13], in [14], in assay [15] and in assay [16].
